BL2 CD40 inh: CD40 pathway inhibition in BL2 cells; BL2 NF-kB luciferase reporter, CD40L-induced, 4 h; inhibition, % at 10 µM; 0.94% of 83,000 active; AID 1053188;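 active = mean inhibition of at least 50% with a set share of replicates also reaching that level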
Each line names hits and unclear results; the compound was inactive in the other large screens; [ ] = dose if it differs, or a comment. The entries come from a sample that favours hits as a whole.

COc1ccc2nc(C)[nH]c(=O)c2c1	none
CC=Cc1ccc2n(c1=O)C[C@@H]1[C@@H](CO)[C@H](C(=O)NC3CCC3)[C@H]2N1Cc1ccncc1 (mixture of isomers)	none
COc1ccc(CN2[C@H](CO)[C@H]3c4ccccc4N(C(=O)Nc4ccc(F)cc4)C[C@H]32)cc1	none
CCN1[C@@H]2c3ccc(-c4ccc(F)cc4)c(=O)n3C[C@H]1[C@H](CO)[C@H]2C(=O)Nc1nccs1	none
COc1ccc2[nH]c(=O)c3c(c2c1)OC(C)(C)C=C3	BL2 CD40 inh 38
CCCC#Cc1ccc2c(c1)[C@H]1[C@H](CCN1S(=O)(=O)c1ccc(C)cc1)[C@H](CO)N2C	none
COCC(C)n1c(C)cc(C(=O)COC(=O)c2cccn2C)c1C (stereo unspecified)	BL2 CD40 inh 52.0
C[C@H]1CN([C@@H](C)CO)C(=O)c2ccccc2-c2ccccc2CO[C@@H]1CN(C)C(=O)C1CC1	none
C[C@@H]1CN([C@@H](C)CO)C(=O)c2c(c3ccccc3n2C)-c2ccccc2CO[C@H]1CN(C)S(=O)(=O)c1ccccc1	none
O=C1OC(OC(=O)c2cccnc2Nc2cccc(C(F)(F)F)c2)c2ccccc21 (stereo unspecified)	BL2 CD40 inh 85[25 µM]
CC(=O)N(C)C[C@@H]1Oc2ncccc2C(=O)N(C)C[C@H]1C	none
CO[C@@H]1CN(C)C(=O)c2ccc(NC(=O)NC3CCCCC3)cc2OC[C@@H](C)NC[C@H]1C	none
N#C[C@H]1[C@H](c2ccc(C#Cc3ccc(F)cc3)cc2)[C@@H](CO)N1C(=O)C1CCC1	BL2 CD40 inh 54[25 µM]
C[C@H]1CN([C@@H](C)CO)C(=O)c2c(c3ccccc3n2C)-c2ccccc2CO[C@H]1CN(C)S(=O)(=O)c1ccc([N+](=O)[O-])cc1	BL2 CD40 inh 72.7[25 µM]
CCN1C(=O)c2ccccc2Sc2ccc(C(=O)NCCCN3CCCCC3)cc21	none
CCCCC#Cc1nc(NC)c2ncn(C3OC(CO)C(O)C3O)c2n1 (stereo unspecified)	none
N#C[C@H]1[C@@H](c2ccc(C#Cc3ccc(F)cc3)cc2)[C@H](CO)N1C(=O)C1CCCC1	none
COc1cccc(NC(=O)N2[C@@H]3CNC[C@H]2C3c2ccc(-c3ccccc3)cc2)c1 (stereo partly specified)	none
Cc1ccc(S(=O)(=O)N(C)C[C@H]2Oc3ccc(NC(=O)CCCN(C)C)cc3C(=O)N([C@@H](C)CO)C[C@H]2C)cc1	none
N#C[C@@H]1[C@H](c2ccccc2)[C@@H](CO)N1C(=O)Cc1ccccn1	none
CCCN1C[C@@H](C)[C@@H](OC)CN(C)C(=O)c2cc(NC(=O)C3CCC3)ccc2OC[C@@H]1C	none
COc1ccc(-c2ccccc2[C@H]2[C@@H](C#N)N(C(=O)C3CCCC3)[C@H]2CO)cc1	none
N#C[C@@H]1[C@H](c2ccc(C#Cc3ccc(F)cc3)cc2)[C@@H](CO)N1C(=O)C1CC1	BL2 CD40 inh 72
O=C(NC1CCCC1)c1nc2c(nnn2Cc2cccc(Cl)c2)c(=O)[nH]1	none
CN(C)C(=O)c1cccc(-c2ccc([C@@H]3[C@@H](C#N)N(C(=O)C4CCCCC4)[C@@H]3CO)cc2)c1	none
CO[C@H]1CN(C)C(=O)c2cc(NC(=O)C3CCCC3)ccc2OC[C@@H](C)N(C)C[C@@H]1C	none
CN1CCN(C(=O)CCN2C(=O)/C(=C\c3ccc(F)cc3)SC2=S)CC1	none
C/C=C/c1ccc([C@@H]2[C@H](C#N)N(C(=O)NC3CCCC3)[C@H]2CO)cc1	none
COC(=O)c1ccccc1NC(=O)C(CCS(C)(=O)=O)NC(C)=O (stereo unspecified)	none
Cc1cc(C(=O)COC(=O)c2ccco2)c(C)n1Cc1ccco1	BL2 CD40 inh 100.8
CCCC(=O)N1C[C@@H]2[C@H](c3ccccc31)[C@H](CO)N2Cc1cocn1	none
CC(C)(C)NCC(=Cc1ccccc1)C(=O)c1ccccc1	BL2 CD40 inh 51.7
COc1ccccc1-c1ccc([C@@H]2[C@@H](C#N)N(C(=O)NC3CCCC3)[C@@H]2CO)cc1	none
O=c1oc(-c2cccnc2)nc2ccccc12	none
CN(C)C(=O)C[C@H]1CC[C@H]2[C@H](COc3ccc(NC(=O)C4CCC4)cc3C(=O)N2C)O1	none
O=C(C1CCCC1)N1CC[C@@H]2[C@H]1c1cc(-c3cccc(F)c3)ccc1N[C@@H]2CO	none
COc1ccc2c3c([nH]c2c1)[C@H](CO)N(Cc1ccccc1F)CC31CN(CC2CC2)C1	none
O=C(C[C@@H]1C[C@@H]2c3cc(NC(=O)C4CCC4)ccc3O[C@@H]2[C@@H](CO)O1)NCCc1ccccc1	none
COc1ccc(-c2ccc3c(c2)[C@@H]2[C@@H](CCN2C(=O)C2CC2)[C@H](CO)N3C)cc1	none
OC[C@H]1[C@H](c2ccc(C#CC3(O)CCCC3)cc2)[C@@H]2CN(Cc3cncnc3)CCCCN12	none
CCCSc1nc(C)c2cc(C)cc(C)c2n1	none
O=C(OCC(=O)N1CCCC1=O)c1cc(S(=O)(=O)N2CCOCC2)ccc1F	none
CCCNC(=O)N1[C@H](C#N)[C@H](c2ccc(C#Cc3cccc(F)c3)cc2)[C@H]1CO	BL2 CD40 inh 77[25 µM]
CN(C)C(=O)c1ccc(-c2ccc3c(c2)[C@H]2[C@H](CCN2C(=O)C2CCCC2)[C@H](CO)N3C)cc1	none
CCCNC(=O)N1[C@H](C#N)[C@@H](c2ccc(C#Cc3cccc(F)c3)cc2)[C@@H]1CO	none
C[C@@H]1CN(C)C(=O)c2cccc(N(C)C)c2O[C@@H]1CN(C)S(C)(=O)=O	none
CC(=O)Nc1cccc2c1O[C@@H](CN(C)C(=O)NC(C)C)[C@@H](C)CN(C)C2=O	none
O=C1c2ccccc2-c2nc3ccccc3cc21	none
O=[N+]([O-])c1ccc2c(c1)c(-c1ccccc1)nc1nncn12	none
CCS(=O)(=O)Nc1ccc2c(c1)C(=O)N(C)[C@@H]1CC[C@@H](CC(=O)NCc3ccccc3F)O[C@H]1CO2	none
CN1C(=O)c2cc(NC(=O)Nc3ccccc3Cl)ccc2OC[C@H]2O[C@@H](CC(=O)O)CC[C@@H]21	none
CN1C(=O)c2cc(NC(=O)c3cscn3)ccc2OC[C@@H]2O[C@@H](CC(=O)N3CCOCC3)CC[C@@H]21	none
CCCNC(=O)N1[C@@H](C#N)[C@@H](c2ccc(-c3cccnc3)cc2)[C@@H]1CO	none
CC1(c2ccc(OC(F)F)cc2)NC(=O)N(CC(=O)Nc2cccnc2Cl)C1=O (stereo unspecified)	none
O=C(Nc1cccc(-c2nc3ccccc3s2)c1)c1ccc2c(c1)OCO2	none
c1ccc2oc(C3=NNC(=NC4CC4)SC3)cc2c1	BL2 CD40 inh 66
CCCn1c(C)cc(C(=O)Cn2nnc3ccccc3c2=O)c1C	none
N#C[C@@H]1[C@@H](c2ccccc2-c2cccc(F)c2)[C@H](CO)N1C(=O)CN1CCOCC1	none
O=C(C[C@H]1C[C@@H]2c3cc(NS(=O)(=O)c4ccccc4)ccc3O[C@@H]2[C@H](CO)O1)NC1CCCCC1	none
CC1=CC(C)(C)N=C(Nc2nc(C)c3cc(C)cc(C)c3n2)N1	BL2 CD40 inh 48.1
COc1ccc2cc3c(N)nn(C(=O)Cc4c[nH]c5ccccc45)c3nc2c1	BL2 CD40 inh 76.7
CN1c2ccc(-c3cccc(F)c3)cc2[C@@H]2[C@@H](CCN2C(=O)C2CC2)[C@@H]1CO	none
CN(C)C(=O)c1cccc(-c2ccccc2[C@@H]2[C@H](C#N)N(C(=O)C3CCCC3)[C@H]2CO)c1	none
CCCNC(=O)N1[C@H](CNC(=O)CC)[C@@H](c2ccc(C3=CCCC3)cc2)[C@@H]1CO	none
CCN1C(=O)C(CC(=O)Nc2ccc(F)cc2)N(Cc2ccco2)C1=S (stereo unspecified)	BL2 CD40 inh 37.2

Source: PubChem (Broad Institute)
